# Data published in ChEMBL document CHEMBL4513216, “Probing the Open Global Health Chemical Diversity Library for Multistage-Active Starting Points for Next-Generation Antimalarials” (ACS Infect Dis, 2020).
# About 2,100 (3.2%) of roughly 65,000 compounds showed an effect of 50% or more. The median lay at about -52%. For the sample, strong results were picked, then their nearest neighbours and some compounds at random.
# System: Plasmodium falciparum
# Assay: Screen against P. falciparum Asexual Blood Stage (ABS), at 5uM
# Format: functional, Dd2
# Conditions: tested at 5 uM
row,SMILES,INHIBITION [%]
1,CN1CCCN(c2nccc(-c3c[nH]nc3-c3ccncc3)n2)CC1,66.9
2,Cc1nn(C)c(N2CCOCC2)c1CNC1CCc2cc(F)ccc21 (centres undefined),40.1
3,Cc1ccccc1-c1noc(CN2CCn3c(nnc3C3CC3)C2)n1,51.7
4,O=C(NCc1ccco1)[C@@H]1CCO[C@@H]2CCN(CC3CC3)C[C@@H]21,-37.9
5,c1cncc(N2CCCn3nnc(CN4CCCCC4)c3C2)c1,-88.4
6,O=C(NCCc1ccn(-c2ccccc2)n1)N1CCSCC1,-122
7,CCO[C@H]1CO[C@@]2(CCCN(Cc3scnc3C)C2)C1,-22.6
8,CC(SCCC(=O)NC(N)=O)c1ccc(F)cc1F (centres undefined),-47
9,O=S(=O)(Cc1c(F)cccc1Cl)NCCCN1CCCCCC1,50.1
10,Cc1cc(-c2cnc(N3CCCC(C)C3)nc2C(C)C)on1 (centres undefined),-127
11,Cc1ccccc1C(=O)N1C[C@@H]2CCN(c3cccnc3)C[C@@H]2C1,-45.5
12,Cc1cnccc1-c1cnn(CCNC(=O)c2ccccn2)c1C1CC1,40.2
13,CCS(=O)(=O)N1CCC(NC(=O)c2cc3ccccc3cc2O)CC1,6.29
14,CCC(NC(=O)CN(C)Cc1ccc(C)o1)c1ccc(Br)cc1 (centres undefined),37.3
15,COc1ccccc1N1CCC(CNS(=O)(=O)c2cccs2)C1 (centres undefined),7.44
16,O=C(c1c(F)cc(Br)cc1F)N1CCc2cnccc21,-110
17,CC1CCCN1C1CCN(C(=O)c2cccc(-c3ccoc3)c2)CC1 (centres undefined),53.6
18,OC1CCN(Cc2cc3c(cc2Br)OCCO3)CC1,-16.3
19,COc1cccc(OCCNS(=O)(=O)Cc2ccccc2)c1,-91.8
20,Cc1ccc(CN2C[C@@H]3C[C@H](C(=O)Nc4cccnc4)[C@H](C2)O3)cc1,41.3
21,CN1CCCCCC1C(=O)N1CCCN(c2ccccc2)CC1 (centres undefined),61.8
22,CN(C)C[C@@H]1CCC[C@@H]2CN(c3ncccn3)C[C@@H]21,44.8
23,CCC1=NN2C(=N)C(=Cc3cccn3-c3cccc(Cl)c3)C(=O)N=C2S1,-39.1
24,Cc1cc(CN2CCC(CNS(=O)(=O)c3c(C)noc3C)CC2)c(C)o1,28.4
25,CCC(CNC(=O)c1ccc(Br)o1)N1CCc2ccccc2C1 (centres undefined),16.3
26,COc1ccc(CN2CCCn3cnc(COC(C)C)c3C2)cc1,-12.6
27,COc1ccc(C2CCCN2C(=O)NCCn2ccnc2)cc1 (centres undefined),59.1

row,SMILES,INHIBITION [%]
1,Cc1nn(C)c(N(C)C)c1CNC1CCc2c(F)cccc21 (centres undefined),-24.9
2,Cc1ccsc1C(=O)NCc1ccnc(N2CCN(C)CC2)c1,-35
3,COc1ccc(CN2C[C@H]3CN(c4ccsc4)C(=O)[C@H]3C2)cc1,-68.6
4,Cc1cc(CN(C)Cc2ccccc2N2CCCCC2)n[nH]1,67.5
5,CC1CCCN(CCNC(=O)c2ccn(-c3cccc(F)c3)n2)C1 (centres undefined),68
6,CN(C)C(=O)C1CCC2(CCN(Cc3ccc4ccccc4n3)CC2)O1 (centres undefined),-19
7,COc1ccccc1N1CCC(CNS(=O)(=O)c2c(C)nn(C)c2C)C1 (centres undefined),-22.2
8,Cc1nn(C)c(N2CCOCC2)c1CNCc1ccnn1C,-222
9,O=C(O)c1nnn(-c2ccccc2)c1-c1ccncc1,-32.3
10,CCC(CN1CCCC1)n1cncc1-c1cnn(Cc2ccccc2)c1 (centres undefined),44.8
11,O=C(NC1CCCC1)O[C@H]1COCCN(c2nc3ccccc3s2)C1,-31.6
12,COc1ccc2[nH]c3c(c2c1)CN(c1cc(NCCO)nc(N)n1)CC3,-52.4
13,CSc1ccc(CNC(c2ccc(F)cc2)c2nccn2C)cc1 (centres undefined),-107
14,Cc1ccnn1CCC(=O)N1CCC(c2cnccn2)CC1,-164
15,Cc1ncc(CN2CCOCC2)c2cc(C(=O)c3ccc(Br)cc3)oc12,-2.54
16,COCC(=O)NC(c1ccc(Cl)cc1)C(F)(F)F (centres undefined),7.67
17,c1cncc(-c2noc(CN3CCOC(Cn4cccn4)C3)n2)c1 (centres undefined),10.9
18,Cc1ccccc1CN1CCCC1c1cncc(Nc2nncs2)n1 (centres undefined),-20.5
19,CCNC(=O)NC(=O)C(C)N(C)CCOc1ccccc1C (centres undefined),-80.5
20,CCOc1cc(CN(C)CCC(=O)OC)ccc1OC(F)F,-133
21,Cc1ccc(C(CNCc2cccc3c2OCO3)N2CCOCC2)o1 (centres undefined),65.7
22,COCCOCC1(CNCc2ccc(OC)cc2)C[C@@H](O)[C@@H](O)C1 (some centres undefined),-77.3
23,O=C(c1cc(-n2cccn2)ccc1Cl)N1CCCC(N2CCCC2)C1 (centres undefined),65.8
24,CO[C@H]1CN(C(C)C)C[C@@H]1NC(=O)c1cc(-c2ccccc2F)n[nH]1,-41.9
25,CC(=O)N1CCCC(c2ccccn2)C1 (centres undefined),-11.9
26,COc1cc(CNCC(O)c2ccccc2)cc2c1OCO2 (centres undefined),61.1
27,Oc1ccc(CCC2CCCCN2Cc2noc(C3CC3)n2)cc1 (centres undefined),-61.9
